Active and inactive are the calls of the source. Unless noted, the rule behind the calls is not given here.
How the values were obtained:
[1] = test system: Wnt5a (protein binding on small-molecule microarray); assay: small molecules binding Wnt5a protein – biophysical, small-molecule microarray, 635/667 nm fluorescence, primary screen (AID 1142); conditions: 635 nm fluorescence, higher = more signal;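 note: fluorescence read at 667 nm with signal to noise per printed feature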
[2] = ATP-based viability of Huh7 replicon cells – cell-based, CellTiter-Glo luminescence, basal, 48 h, cytotoxicity control for HCV replication inhibitor project, primary screen (AID 1143); conditions: higher = more signal, called active from +8 up or from −8 down;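 note: Huh7 hepatoma cells carrying a hepatitis C replication reporter with no stimulus; test concentration not given here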
[3] = Pseudomonas biofilm growth suppression – PAO1 strain, BacTiter-Glo luminescence, LB-PBS, primary screen (AID 1144); conditions: P. aeruginosa PAO1 biofilm, 12 h, higher = more signal
[4] = basal CRE-LacZ reporter activity in PC12 – cell-based, unstimulated, primary screen (AID 1145); conditions: no forskolin, luminescence, 4.5 h, higher = more signal, called active from +8 up or from −8 down
[5] = forskolin-driven CRE-LacZ activity in PC12 – cell-based, CRE-LacZ reporter, forskolin-stimulated, primary screen (AID 1146); conditions: luminescence, 4.5 h, higher = more signal, called active from +8 up or from −8 down;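 note: PC12 cells with 6xCRE LacZ reporter stimulated by forskolin 10 µM; beta-galactosidase reporter signal reflecting CREB driven transcription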
[6] = biological target: Streptavidin (Streptomyces avidinii) (UniProt P22629); assay: compounds binding control protein streptavidin – biophysical, small-molecule microarray, 635/667 nm fluorescence, artefact control for SMM compound annotation, primary screen (AID 1147); conditions: higher = more signal;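 note: signal reflects streptavidin binding to arrayed compounds as a control protein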
Chain of Streptavidin (Streptomyces avidinii) (P22629 whole entry, looked up): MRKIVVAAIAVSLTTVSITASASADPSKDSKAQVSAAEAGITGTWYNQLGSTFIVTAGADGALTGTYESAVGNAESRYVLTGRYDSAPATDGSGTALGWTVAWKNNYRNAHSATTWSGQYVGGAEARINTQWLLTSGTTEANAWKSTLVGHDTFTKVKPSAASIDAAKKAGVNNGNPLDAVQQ

[7] = probe aInhba binding on compound microarray – biochemical, small-molecule microarray, 635/667 nm fluorescence, primary screen (AID 1148); conditions: higher = more signal;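 note: score merges 667nm spot fluorescence with signal-to-noise for antibody binding to printed compounds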
Torsin-1A (Homo sapiens) [8] = biological target: Torsin-1A (Homo sapiens) (UniProt O14656); assay: TOR1A wild-type binding on microarray – cell lysate, small-molecule microarray, lysate, 635/667 nm, primary screen (AID 1149); conditions: COS7 hTOR1A-WT lysate, 635 nm fluorescence, higher = more signal
Chain of Torsin-1A (Homo sapiens) (O14656 whole entry, looked up): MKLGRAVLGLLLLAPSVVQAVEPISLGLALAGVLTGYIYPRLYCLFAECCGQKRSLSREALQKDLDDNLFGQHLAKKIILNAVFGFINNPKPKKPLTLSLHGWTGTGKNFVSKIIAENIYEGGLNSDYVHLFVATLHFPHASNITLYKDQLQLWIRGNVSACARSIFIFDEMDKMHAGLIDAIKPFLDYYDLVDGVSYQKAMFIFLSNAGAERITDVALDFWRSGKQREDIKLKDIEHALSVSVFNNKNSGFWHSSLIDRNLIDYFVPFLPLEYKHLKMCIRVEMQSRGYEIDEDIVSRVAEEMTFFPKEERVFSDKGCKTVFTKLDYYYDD

Torsin-1A (Homo sapiens) [9] = biological target: Torsin-1A (Homo sapiens) (UniProt O14656); assay: torsin A mutant lysate binding on microarrays – cell lysate, small-molecule microarray, COS7 lysate, 635/667 nm fluorescence, primary screen (AID 1150); conditions: COS7 hTOR1A mutant lysate, 635 nm fluorescence, higher = more signal;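 note: score pools 667 nm emission and signal to noise measuring lysate protein binding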
[10] = test system: Sonic hedgehog protein (Shh); assay: Sonic hedgehog microarray binding compounds – biochemical, small-molecule microarray, 635/667 nm fluorescence, primary screen (AID 1151); conditions: 635 nm fluorescence, higher = more signal;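 note: Shh protein binding to compounds spotted on small-molecule microarray slides; score combines spot fluorescence intensity with signal-to-noise across triplicate slides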
[11] = optical density shifts of acrAB sulA E. coli – strain DRC41, OD650, 48 h, E. coli filamentation inducer project, primary screen (AID 1152); conditions: higher = more signal, called active from +8 up or from −8 down;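 note: E. coli MC1000 strain DRC41 lacking acrAB efflux pump and sulA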
[12] = probe aLefty1 binding on compound microarray – biochemical, small-molecule microarray, 635/667 nm fluorescence, primary screen (AID 1153); conditions: higher = more signal;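 note: score merges spot fluorescence with signal-to-noise ratio from the scanned slide images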
[13] = plasmodial surface anion channel blockers, osmotic lysis – cell-based, P. falciparum Indochina, OD700, 1 h, primary screen (AID 1154); conditions: P. falciparum Indochina infected RBC osmotic lysis, higher = more signal, called active from +8 up or from −8 down
[14] = plasmodial surface anion channel blockers, osmotic lysis – cell-based, P. falciparum Indochina, OD700, 2 h, primary screen (AID 1155);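 note: lysis reports solute entry through the parasite surface anion channel PSAC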; conditions: P. falciparum Indochina infected erythrocytes, higher = more signal, called active from +8 up or from −8 down
[15] = changes in parasitized red cell lysis, either direction – P. falciparum Indochina, OD700, 3 h, PSAC antagonist project, primary screen (AID 1156); conditions: P. falciparum-infected erythrocytes, osmotic lysis, higher = more signal, called active from +8 up or from −8 down
[16] = plasmodial surface anion channel blockers, osmotic lysis – cell-based, P. falciparum Indochina, OD700, 18 h, primary screen (AID 1157); conditions: P. falciparum Indochina infected erythrocytes, osmotic lysis OD700, 18 h; higher = more signal, called active from +8 up or from −8 down
[17] = S6 kinase pathway phospho-S6 level changes – cell-based, A549, cytoblot, luminescence, serum-stimulated, primary screen (AID 1158); conditions: 5 h, higher = more signal;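 note: serum-stimulated A549 lung adenocarcinoma cells; signal is phosphorylated S6 detected by cytoblot immunostaining with HRP secondary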
[18] = biological target: NADPH oxidase 2 (Homo sapiens) (UniProt P04839); assay: compounds shifting NOX2 Amplex Red fluorescence – cell-based, HEK293-NOX2, PMA-stimulated, NOX inhibitor project, primary screen (AID 1159); conditions: 45 min, higher = more signal, called active from +8 up or from −8 down; note: test concentration not given here
Chain of NADPH oxidase 2 (Homo sapiens) (P04839 whole entry, looked up): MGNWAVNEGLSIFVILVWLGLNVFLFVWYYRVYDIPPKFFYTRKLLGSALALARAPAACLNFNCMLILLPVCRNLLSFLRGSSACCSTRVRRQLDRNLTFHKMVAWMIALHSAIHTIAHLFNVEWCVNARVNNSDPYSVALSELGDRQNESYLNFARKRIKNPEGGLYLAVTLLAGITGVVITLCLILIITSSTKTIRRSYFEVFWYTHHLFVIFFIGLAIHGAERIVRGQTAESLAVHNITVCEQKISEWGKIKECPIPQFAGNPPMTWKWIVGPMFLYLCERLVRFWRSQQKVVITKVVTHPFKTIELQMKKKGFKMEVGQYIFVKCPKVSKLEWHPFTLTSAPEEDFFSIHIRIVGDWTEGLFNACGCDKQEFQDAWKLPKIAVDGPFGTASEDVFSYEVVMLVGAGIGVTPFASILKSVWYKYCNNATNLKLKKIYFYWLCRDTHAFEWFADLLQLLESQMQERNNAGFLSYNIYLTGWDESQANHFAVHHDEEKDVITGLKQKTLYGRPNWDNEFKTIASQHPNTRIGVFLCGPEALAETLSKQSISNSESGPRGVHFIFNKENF

[19] = biological target: NADPH oxidase 4 (Homo sapiens) (UniProt Q9NPH5); assay: compounds shifting NOX4 Amplex Red fluorescence – cell-based, HEK293-NOX4, tetracycline-induced, NOX inhibitor project, primary screen (AID 1160); conditions: HEK293-NOX4, Amplex Red H2O2 fluorescence, 45 min; higher = more signal, called active from +8 up or from −8 down
Chain of NADPH oxidase 4 (Homo sapiens) (Q9NPH5 whole entry, looked up): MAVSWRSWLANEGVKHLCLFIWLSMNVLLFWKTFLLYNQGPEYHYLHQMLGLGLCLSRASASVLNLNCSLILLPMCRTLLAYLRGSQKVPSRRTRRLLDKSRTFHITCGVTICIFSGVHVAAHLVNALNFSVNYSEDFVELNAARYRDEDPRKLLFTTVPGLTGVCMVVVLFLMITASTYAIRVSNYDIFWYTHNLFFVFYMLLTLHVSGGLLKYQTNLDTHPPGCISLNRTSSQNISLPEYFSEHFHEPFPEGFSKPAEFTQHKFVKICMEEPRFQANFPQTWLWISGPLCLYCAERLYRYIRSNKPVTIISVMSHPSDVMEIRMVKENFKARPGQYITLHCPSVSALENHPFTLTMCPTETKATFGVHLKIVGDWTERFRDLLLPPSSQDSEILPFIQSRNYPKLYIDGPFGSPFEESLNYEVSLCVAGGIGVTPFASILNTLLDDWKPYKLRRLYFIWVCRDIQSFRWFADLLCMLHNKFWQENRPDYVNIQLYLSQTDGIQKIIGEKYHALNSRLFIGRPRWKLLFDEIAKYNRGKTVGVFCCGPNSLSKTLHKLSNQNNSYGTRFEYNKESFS

[20] = biological target: NADPH oxidase 5 (Homo sapiens) (UniProt Q96PH1); assay: compounds shifting NOX5 Amplex Red fluorescence – cell-based, HEK293-NOX5, NOX inhibitor project, primary screen (AID 1161); conditions: HEK293-NOX5, ionomycin, 45 min, higher = more signal
Chain of NADPH oxidase 5 (Homo sapiens) (Q96PH1 whole entry, looked up): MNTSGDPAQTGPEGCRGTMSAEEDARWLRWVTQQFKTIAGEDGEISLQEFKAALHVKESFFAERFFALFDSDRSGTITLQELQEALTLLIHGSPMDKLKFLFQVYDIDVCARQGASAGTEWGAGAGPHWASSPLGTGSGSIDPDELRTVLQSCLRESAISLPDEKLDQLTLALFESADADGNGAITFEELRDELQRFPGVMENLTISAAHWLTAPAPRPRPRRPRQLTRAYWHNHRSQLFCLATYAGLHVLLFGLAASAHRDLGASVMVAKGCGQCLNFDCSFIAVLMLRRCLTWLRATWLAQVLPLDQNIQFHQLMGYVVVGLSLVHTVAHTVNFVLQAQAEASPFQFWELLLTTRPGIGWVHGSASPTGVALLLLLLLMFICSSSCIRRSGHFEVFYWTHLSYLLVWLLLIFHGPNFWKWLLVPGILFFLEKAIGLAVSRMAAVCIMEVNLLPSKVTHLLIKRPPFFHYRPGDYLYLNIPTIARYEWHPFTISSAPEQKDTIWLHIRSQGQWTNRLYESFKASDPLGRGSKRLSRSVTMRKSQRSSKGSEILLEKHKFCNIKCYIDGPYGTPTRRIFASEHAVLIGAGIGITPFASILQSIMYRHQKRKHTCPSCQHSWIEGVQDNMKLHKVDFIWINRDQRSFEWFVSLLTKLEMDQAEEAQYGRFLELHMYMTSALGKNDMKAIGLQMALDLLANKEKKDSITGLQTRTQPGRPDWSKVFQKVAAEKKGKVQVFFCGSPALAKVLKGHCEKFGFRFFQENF

Structure (SMILES) | composite z-score [1] | z-score [2] | z-score [3] | z-score [4] | z-score [5] | composite z-score [6] | composite z-score [7] | composite z-score (Torsin-1A (Homo sapiens) [8]) | composite z-score (Torsin-1A (Homo sapiens) [9]) | composite z-score [10] | z-score [11] | composite z-score [12] | z-score [13] | z-score [14] | z-score [15] | z-score [16] | z-score [17] | z-score [18] | z-score [19] | z-score [20]
CC(C)C[C@@H]1NC(=O)[C@@H]2C[C@H](C(=O)O)[C@H](c3ccc(O)cc3)N2C1=O | 0.415 | -0.393 (inactive) | -0.934 (inactive) | -0.114 (inactive) | -0.837 (inactive) | 0.741 | -0.013 | 0.656 | 1.05 | 1.74 | 2.59 (inactive) | 0.013 | 4.56 (inactive) | 0.677 (inactive) | -0.641 (inactive) | 0.179 (inactive) | 1.09 | 0.304 (inactive) | 0.398 (inactive) | -0.107
C=C(COC)C(=O)CC[C@@H](OC(=O)c1cccnc1)c1cccc(OCCO)c1 | 0.0666 | -0.864 (inactive) | -0.652 (inactive) | 8.15 (active) | 5.43 (inactive) | -0.296 | -0.127 | 0.653 | 0.778 | 1.37 | 0.857 (inactive) | 0.571 | 13.9 (active) | 1.86 (inactive) | 1.21 (inactive) | 0.454 (inactive) | 0.28 | -3.15 (inactive) | -0.703 (inactive) | -1.33
C=CCN1C(=O)[C@]2(O[C@H](CCO)[C@@H]([Si](C)(C)c3ccc(OC)cc3)[C@@H]2C)c2ccccc21 | -0.381 | -8 (inactive) | -0.566 (inactive) | 19.5 (active) | -3.3 (inactive) | -0.652 | -0.209 | -0.958 | -0.0259 | -1.12 | -1.95 (inactive) | -0.33 | 11.9 (active) | 2.43 (inactive) | -2.63 (inactive) | 1.19 (inactive) | -0.613 | -0.536 (inactive) | -0.0158 (inactive) | -1.23
CC(C)CNC(=O)[C@@H]1c2ccccc2C(=O)N(C(C)C)[C@H]1c1ccc(CO)cc1 | 0.0274 | -1.93 (inactive) | -0.753 (inactive) | -0.179 (inactive) | -0.739 (inactive) | -1.16 | -0.0986 | 1.13 | 0.0411 | 0.35 | 0.941 (inactive) | -0.0559 | 0.747 (inactive) | -0.483 (inactive) | -0.758 (inactive) | -0.779 (inactive) | 1.85 | -0.215 (inactive) | 0.443 (inactive) | 0.887
C=CCOC(=O)[C@@H]1[C@H]2C(=O)O[C@H](c3ccccc3)[C@H](c3ccccc3)N2[C@H](c2ccc(OCCOC(=O)[C@H]3C[C@H]4C(=O)NCC(=O)N4[C@H]3c3ccc(O)cc3)cc2)[C@@]12C(=O)Nc1ccc(I)cc12 | 0.266 | -0.199 (inactive) | 0.22 (inactive) | -0.394 (inactive) | -0.732 (inactive) | 0.868 | -0.0163 | 1.11 | 0.854 | 1.81 | -0.707 (inactive) | -0.154 | 8.8 (active) | 2.39 (inactive) | 0.345 (inactive) | 1.16 (inactive) | 0.379 | 0.588 (inactive) | 0.812 (inactive) | 0.711
O=C1C2C=CC(C(O)c3cccs3)N(Nc3ccccc3)C2C(=O)N1c1ccccc1 (stereo not given) | 0.114 | -2.55 (inactive) | -0.991 (inactive) | -0.136 (inactive) | 0.592 (inactive) | 0.195 | -0.0604 | -0.372 | -0.629 | 0.0003 | -0.597 (inactive) | 0.328 | 2.55 (inactive) | 0.52 (inactive) | 0.916 (inactive) | -0.423 (inactive) | 2.34 | -2.63 (inactive) | -3.57 (inactive) | -3.35
CC(=O)NCCCC[C@@H]1NC(=O)[C@@H]2C[C@H](C(=O)NCCCCCC[N+](C)(C)C)[C@H](c3ccc(O)cc3)N2C1=O | 0.0463 | 0.159 (inactive) | 0.795 (inactive) | -0.675 (inactive) | -0.293 (inactive) | -0.314 | -0.105 | 0.0055 | 0.885 | 1.75 | -0.303 (inactive) | 0.102 | 1.5 (inactive) | 0.0681 (inactive) | -3.5 (inactive) | 0.0574 (inactive) | -0.879 | 0.881 (inactive) | 0.983 (inactive) | 0.139
COC(=O)C(CC#Cc1ccc2c(c1)[C@]1(C(=O)N2)[C@H](c2ccc(O)cc2)N2[C@H](c3ccccc3)[C@H](c3ccccc3)OC(=O)[C@H]2[C@@H]1C(=O)N1CCc2cc(OC)c(OC)cc2C1)C(=O)OC | 0.294 | -0.26 (inactive) | 0.786 (inactive) | 0.918 (inactive) | 0.351 (inactive) | 0.455 | -0.101 | 0.966 | 0.48 | 1.31 | -0.958 (inactive) | 0.156 | 1.4 (inactive) | 0.923 (inactive) | 0.848 (inactive) | 0.591 (inactive) | -0.747 | 2.05 (inactive) | 0.706 (inactive) | 0.218

— PubChem BioAssay
